Compound activity: PubChem, National Center for Advancing Translational Sciences (NCATS)
Only some compounds are listed: those with a hit (about 6.9% of all), similar ones and a draw of the others.
JMJD2A Tudor inh = inhibitors of human JMJD2A Tudor domain. O75164. AlphaScreen JMJD2A-Tudor / H3K4me3 peptide binding. Potency, µM (highest dose often 114 µM), for the others: at the highest dose activity change, negative = inhibition, actives largely listed as inhibitors. 4.4% of 390,000 active. AID 504339; also: % is scaled to controls: 0 for no effect and ±100 for the full control effect; nearly all actives have a fitted effect of over 50% in size
L3MBTL1 block = L3MBTL1 (human) inhibition; Q9Y468; AlphaScreen L3MBTL1–H3K9me1 peptide binding; Potency, µM (doses to about 57.1 µM), inactives show at the top dose activity, negative = inhibition, most hits filed as inhibitors; 0.66% of 230,000 active; also: % is scaled to controls: 0 for no effect and ±100 for the full control effect; nearly all actives have a fitted effect of over 60% in size
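L3MBTL1 (50 nM) pre-complexed 30 min with biotinylated H3(1-15)K9me1 peptide (75 nM), then compounds added for 30 min at room temperature; AlphaScreen streptavidin donor/nickel chelate acceptor beads (10 ug/mL final) read after 30 min dark incubation.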
PLK1 PBD block = inhibitors of human PLK1 polo-box domain binding. Potency, µM, for the others: max response, negative = inhibition, most hits filed as inhibitors. Plk1 PBD binding of FITC phosphopeptide, fluorescence polarization. 2.8% of 360,000 active; also: series mostly up to about 57 µM; % is scaled to controls: 0 for no effect and ±100 for the full control effect; nearly all actives have a fitted effect of over 65% in size
HP1b binding inh = inhibitors of HP1-beta chromodomain binding to methylated histone tails; Potency, µM (series often up to 114 µM), for the others: at the top dose activity change, negative = inhibition, usual class: inhibitors; AlphaScreen HP1-beta / biotin-H3K9me3 peptide binding; AID 540317; 0.56% of 390,000 active; also: nearly all actives have a fitted effect of over 70% in size
Target sequence (P83916 whole entry, looked up): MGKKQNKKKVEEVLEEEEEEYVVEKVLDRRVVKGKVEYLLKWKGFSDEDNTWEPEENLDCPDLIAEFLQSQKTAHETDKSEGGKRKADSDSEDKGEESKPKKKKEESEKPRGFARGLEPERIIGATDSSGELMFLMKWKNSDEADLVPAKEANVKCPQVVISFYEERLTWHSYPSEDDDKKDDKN
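AlphaScreen: HP1-beta (50 nM) preformed 30 min with biotin-H3(1-18)K9me3 peptide (50 nM) in PBS pH 7.4, 0.01% Tween-20. Compound added for 30 min at RT, then streptavidin donor/nickel chelate acceptor beads (10 ug/mL) for 30 min.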
VDR inhibitor = blocks the human vitamin D receptor. AID 504847. VDR-SRC2-3 peptide fluorescence polarization, 2 h. Potency, µM, inactives show max response, negative = inhibition, most hits filed as inhibitors. 0.93% of 400,000 active. P11473; also: % is scaled to controls: 0 for no effect and ±100 for the full control effect
Target sequence (P11473 whole entry, looked up): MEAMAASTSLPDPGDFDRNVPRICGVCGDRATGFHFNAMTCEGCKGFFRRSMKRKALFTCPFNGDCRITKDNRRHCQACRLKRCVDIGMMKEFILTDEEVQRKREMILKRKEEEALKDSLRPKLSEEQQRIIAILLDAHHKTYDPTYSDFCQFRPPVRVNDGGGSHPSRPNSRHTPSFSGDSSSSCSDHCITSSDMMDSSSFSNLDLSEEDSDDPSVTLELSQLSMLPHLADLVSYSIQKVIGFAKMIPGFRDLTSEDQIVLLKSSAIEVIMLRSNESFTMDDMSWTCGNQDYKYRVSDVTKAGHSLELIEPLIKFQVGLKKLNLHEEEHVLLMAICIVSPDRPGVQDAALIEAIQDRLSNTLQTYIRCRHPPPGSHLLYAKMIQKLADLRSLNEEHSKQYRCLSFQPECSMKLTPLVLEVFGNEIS
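Two reagent solutions held at 4 deg C in the dark were dispensed, compounds pinned at 23 nl, and the mixture incubated 2 h at room temperature. Read-out: fluorescence polarization of VDR–SRC2-3 peptide binding.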
BAZ2B block = BAZ2B (human) inhibition; AlphaScreen BAZ2B-H3K14Ac peptide displacement; 4.4% of 360,000 active; Potency, µM (titrated, usually from 114 µM), for the others: at the highest dose activity change, negative = inhibition, hits mostly inhibitors; AID 504333; Q9UIF8; also: % is scaled to controls: 0 for no effect and ±100 for the full control effect; nearly all actives have a fitted effect of over 60% in size
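AlphaScreen luminescence quantifies BAZ2B engagement of H3K14Ac peptide; the protein and biotinylated peptide are both at 50 nM final, buffer PBS pH 7.4 with 0.01% Tween-20, all steps at room temperature.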
Starred values were filed as active, the others as inactive; ? = inconclusive; . = no result shown; [ ] = remark or other dose. Calls follow the shape of the dose curve; as a rule, active = well fitted curve in the direction sought with a large enough effect; inconclusive = small, poorly fitted or top-dose-only effect, or another doubt; inactive = no such curve, though single readings can be large; an effect the other way counts as inactive or inconclusive. Potency is read from the fitted curve at half-maximal effect.

SMILES	JMJD2A Tudor inh	L3MBTL1 block	PLK1 PBD block	HP1b binding inh	VDR inhibitor	BAZ2B block
CCN(CC)S(=O)(=O)c1ccc(Oc2ccccc2)c(N)c1	-1%	4%	-5%	47%	10%	.
Cc1ccc(-n2c(SCC(=O)N3CCC(C)CC3)nc3c([nH]c4ccccc43)c2=O)cc1	-10%	.	.	20%[57 µM]	12%	-1%
O=c1nc(N2CCOCC2)ccn1-c1nc(-c2ccccc2)sc1-c1ccccc1	-20%	-5%	30µM*	2%	-9%	-25%
O=C(CN1C(=O)CCC1=O)Nc1nc(-c2ccccn2)cs1	25µM*	.	-13%	27%	-20%	5.6µM*
COc1ccc(NC(=O)CN(C)C(=O)/C=C/c2ccc(OCc3ccccc3)cc2)cc1	-33%[57.1 µM]	.	30µM*	-11%	-16%	-1%
NC(=O)NC(=O)CN1C(=O)NC(c2ccccc2)(c2ccccc2)C1=O	-6%	.	0%	18%	10%	-23%
O=C(NCCc1ccccc1)C1CCCN(c2cnccn2)C1 (stereo not drawn)	28µM*	.	1%	?	-13%	-7%
COc1ccc(C(=S)N2CCN(c3ccccc3C)CC2)cc1	-30%	.	21µM*	-10%	-24%	-28%
CCOC(=O)C1CCCN(c2c(NCCc3cccc(C)c3)c(=O)c2=O)C1 (stereo not drawn)	8%	3%	2%	25%	-3%	-8%
S=c1[nH]nc(-c2cccnc2)n1-c1ccc2c(c1)OCCO2	25µM*	7%	-10%	19%	-6%	-11%
COc1ccc(NC(=O)Cn2ncn3nc(-c4ccc(OC)cc4)cc3c2=O)cc1	-1%	.	-5%	34%	2%	-8%
S=c1[nH]nc(COc2ccccc2)n1/N=C/c1ccc(Cl)c(Cl)c1	?	.	17µM*	?	2%	-15%
CCCC(=O)Nc1cc(C)c(NC(=O)c2ccco2)cn1	-16%	-4%	-22%	0%	-14%	-3%
CC(=O)N1CCCc2cc(S(=O)(=O)NC(C(=O)NC3CCCCC3)C(C)C)ccc21 (stereo not drawn)	-8%	4%	-13%	23%	-17%	-2%
O=C(CCCN1C(=O)S/C(=C/C=C/c2ccccc2)C1=O)Nc1ccc(C(=O)O)cc1	-27%	.	30µM*	4%	32µM*	-3%
COC(=O)/C=C1\S/C(=N/NC(=O)c2ccc(OC)cc2)NC1=O	?	.	19µM*	-17%	-7%	-23%
COC(=O)c1cc(N2C(=O)C3C4C=CC(CC4)C3C2=O)ccc1Cl (stereo not drawn)	-9%	.	-8%	37%	11%	7%
COc1ccc(OC)c(S(=O)(=O)N2CCCC(N3CCN(c4ccccc4)CC3)C2)c1 (stereo not drawn)	-24%	.	0%	14%	18%	?
C=CCNc1nc(C(=O)OC(C)C(=O)c2ccc(C)cc2)cs1 (stereo not drawn)	-15%	2%	-9%	23%	-7%	.
Cc1c(Br)c(O)c(Br)c(O)c1/C=N/n1c(-c2ccccc2)n[nH]c1=S	25µM*	.	3µM*	?	?	-38%
O=C(CN1CCCC1)OCCCc1ccccc1	-11%	-17%	-10%	-1%	2%	-6%
CN1CCCC(CC2Oc3ccccc3Sc3ccccc32)C1 (stereo not drawn)	8.9µM*	-2%	-1%	?	-16%	50µM*
CC1(C(=O)Nc2ncc(Cc3ccc(Br)cc3)s2)Cc2ccccc2C(=O)O1 (stereo not drawn)	-22%	.	.	16%	10%	?
CCOC(=O)c1cc(S(=O)(=O)N2CCN(c3ccc(C)cc3C)CC2)[nH]n1	?	.	.	-2%[57 µM]	-5%	50µM*
CC(C)OC(=O)c1ccc(Cn2nnc3sc4c(c3c2=O)CCCC4)cc1	21%	.	.	46%	-12%	17%
SMILES	JMJD2A Tudor inh	L3MBTL1 block	PLK1 PBD block	HP1b binding inh	VDR inhibitor	BAZ2B block
Cc1[nH][nH]c(=O)c1C(c1c(C)[nH][nH]c1=O)c1cn(Cc2ccc(F)cc2)c2ccccc12	50µM*	?	?	?	?	45µM*
COC(=O)c1ccccc1NC(=O)CCC(=O)N1CC(C)Oc2ccc(C)cc21 (stereo not drawn)	-4%	13%	2%	44%	0%	11%
Cc1c(C)n(CCc2ccccc2)c2ncnc(NCCCO)c12	?	.	-4%	-8%	-8%	?
O=C(CSc1nnc(C2COc3ccccc3O2)o1)N1CCCC1 (stereo not drawn)	-23%	.	21µM*	?	?	-7%
Cc1cc(C)cc(OC(=O)CS(=O)c2ccc(C(F)(F)F)cc2[N+](=O)[O-])c1 (stereo not drawn)	?	.	?	11%	20µM*	-13%
O=C(c1ccc2nc(Cc3ccccc3F)oc2c1)N1CC[C@H](O)C1	?	.	24µM*	-5%	?	-22%
O=C1CCCCCN1C(=O)c1cccc(C(=O)N2CCCCCC2=O)c1	1%	0%	0%	29%	3%	2%
COc1ccc(NC(=O)N2CC3(CCN(C(=O)c4c(C)noc4C)CC3)C2)cc1	.	.	.	.	15%	.
O=C(COc1ccc(Cl)cc1Br)NC1CC1	-5%	-1%	-10%	21%	-7%	8%
N#CC(C#N)=C1C=CC=CN1/C(=C\c1ccco1)C(=O)c1ccc(Br)cc1	?	-19%	3µM*	-9%	10µM*	?
S=c1[nH]ncn1/N=C/c1cccs1	4.5µM*	.	-27%	32%	-8%	-37%
CCOc1ccc(-n2c(CCC(=O)O)ccc2-c2ccc(Br)cc2)cc1	?	.	.	?	10%	40µM*
Cc1ccc(NC(=O)CCN2CCC(Cc3ccccc3)CC2)cc1	-15%	-2%[2.29 µM]	-12%	15%	2%	6%
CCOC(=O)c1nc(Nc2ccc(C(=O)O)cc2)c2ccccc2n1	28µM*	3%	-6%	9%	8%	-7%
O=C(c1ccc2nc(Cc3ccccc3F)oc2c1)N1CCCC1	-19%	.	-1%	41%	-16%	-3%
CCCCC(CC)CNC(=O)c1ccc2c(=O)n(CCOC)c(=O)[nH]c2c1 (stereo not drawn)	-9%	.	.	31%	-1%	4%
CC1=C/C(=N\NC(=S)Nc2cccnc2)CC(C)(C)C1	?	-10%	-18%	?	-9%	.
CCOC(=O)c1nc(Nc2ccc(OC)cc2)c2ccccc2n1	-11%	.	-13%	39%	1%	4%
O=C(O)CSCC(=O)Nc1ccc(-c2nc3ccccc3s2)cc1	-30%	-5%	9.5µM*	9%	?	-1%
O=C(NCCN1CCOCC1)C1CCN(Cc2ccccc2O)CC1	1.4µM*	.	4%	?	-1%	45µM*
Cc1cccc(C)c1NC(=O)c1nc(S(=O)(=O)Cc2ccccc2)ncc1Cl	-6%	.	?	21%[57 µM]	?	-3%
CCC1Sc2ccc(S(=O)(=O)CCC(=O)Nc3ccc(C(=O)OC)cc3)cc2NC1=O (stereo not drawn)	20µM*	.	15µM*	?	?	?
